Hits are enriched below; roughly 2.4% of the tested compounds scored in any of these assays.
D2 ag-1 = agonists of human D2 dopamine receptor (beta-arrestin) | P14416 | DiscoveRx PathHunter D2 beta-arrestin, luminescence, 90 min; 100% = 57 uM dopamine signal | activation, % (no concentration beside the values) | actives 0.084% (n = 360,000) | AID 624465; in the data active means activation above about 40%
Target sequence (P14416 whole entry, looked up): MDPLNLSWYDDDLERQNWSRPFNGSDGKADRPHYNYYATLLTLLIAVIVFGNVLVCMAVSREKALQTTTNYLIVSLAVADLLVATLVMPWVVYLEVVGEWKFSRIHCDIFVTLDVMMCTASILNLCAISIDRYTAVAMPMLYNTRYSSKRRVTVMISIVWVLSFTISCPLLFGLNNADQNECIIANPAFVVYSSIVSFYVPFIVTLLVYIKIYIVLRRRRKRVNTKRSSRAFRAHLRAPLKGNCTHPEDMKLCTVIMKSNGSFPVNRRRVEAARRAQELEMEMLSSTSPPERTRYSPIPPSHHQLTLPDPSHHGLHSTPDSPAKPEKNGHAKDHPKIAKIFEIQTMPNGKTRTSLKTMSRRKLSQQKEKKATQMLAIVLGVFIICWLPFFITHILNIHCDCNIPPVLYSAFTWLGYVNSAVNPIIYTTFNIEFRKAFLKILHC
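Agonist mode: compounds alone added to overnight-plated D2 PathHunter cells for 90 min at 37 C, with 57 uM final dopamine (EC100) defining full response. Beta-arrestin recruitment detected by chemiluminescent reagent, read after 1 h at ambient temperature.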
D2 PAM-1 = positive allosteric modulators of human D2 dopamine receptor. P14416. HEK293 T-REx D2, calcium flux, EC20 dopamine potentiation. potentiation, % at 10 µM. actives 0.34% (n = 340,000). AID 485347;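 active means potentiation over 3 SD above the plate norm, cut at about 30% in these data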; further: 0% is about no effect
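Calcium flux readout, no-wash dye, 1 read/s. Inducible HEK293 Trex D2 line, overnight 30 C. Compound alone 180 s (agonist flags), then EC20 dopamine, another 180 s to score potentiation.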
D2 antag = antagonists of human D2 dopamine receptor | P14416 | HEK293 TREx D2 cells, calcium flux, dopamine EC80 | inhibition, % at 10 µM | actives 2% (n = 340,000) | AID 485344; in the data active means inhibition above about 30%; inactive means below that, where a call was filed; further: 0% is about no effect
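Antagonism is scored as inhibition of an EC80 dopamine-evoked calcium signal in a force-coupled, tetracycline-inducible HEK293 T-REx D2 line, with compound present 180 s before agonist.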
D2 ag-2 = D2 dopamine receptor (human) agonism; P14416; HEK293 T-REx D2 cells, calcium flux agonist mode; activation, % at 2 µM; actives 0.53% (n = 340,000); AID 485358;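 active means activation over 3 SD above normal in the single-dose calcium agonist read, cut at about 30% in these data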; further: 0% is about no effect
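Agonism is scored from calcium flux in a force-coupled, inducible HEK293 cell line expressing D2, read kinetically for 180 s after compound addition against dopamine controls.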
D2 PAM-2 = potentiates the human D2 dopamine receptor allosterically; potentiation, % (test concentration not listed); DiscoveRx D2 beta-arrestin cells, luminescence, 90 min; 100% = 57 uM dopamine signal; P14416; actives 0.23% (n = 360,000); in the data active means potentiation above about 50%
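PathHunter D2 cells, attached overnight at 37 deg C, received compound in DMSO plus dopamine at EC20 (50 nM final) for 90 min at 37 deg C. Beta-arrestin recruitment was read as luminescence after 1 h with detection reagent at ambient temperature.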
Active calls of the source: *; ? = inconclusive; / = not tested or not shown.

SMILES	D2 ag-1	D2 PAM-1	D2 antag	D2 ag-2	D2 PAM-2
CCOC(=O)c1c(-c2ccc(OC)cc2)cn2ccccc12	-3	-1	62*	-1	-13
CCCCN(CC)CCCNC(=O)c1ccc2c(c1)N(Cc1ccc(C)cc1)C(=O)c1ccccc1S2	/	-4	/	0	/
Cc1ccc(C)c(N2CCN(c3nc4c(S(=O)(=O)c5ccccc5)nnn4c4ccc(Cl)cc34)CC2)c1	/	/	/	0	/
CCS(=O)(=O)c1ncc(Cl)c(C(=O)N2CCN(c3ccc(OC)cc3)CC2)n1	/	1	/	4	/
CC(C)N(Cc1nc(-c2ccccc2)no1)C(=O)c1ccc2c(c1)OCO2	1	4	31*	-3	-8
Cc1ccc(-c2nc(SCC(=O)NCc3ccco3)c3c(=O)n(C)c(=O)n(C)c3n2)cc1	/	-8	/	0	/
CC(=O)NC12CC3CC(C1)CC(C(=O)OCC(=O)Nc1c(F)cccc1F)(C3)C2	1	-6	37*	0	-7
CCOC(=O)c1c(C)n(-c2ccc(C)cc2)c2c(C(C(C)=O)C(=O)O)c(Br)c(O)c(O)c12 (stereo not given)	?	2	13	1	70*
Cc1noc(/C=C/c2ccccc2F)c1S(=O)(=O)N1CCC(C(=O)Nc2ccc(C#N)cc2)CC1	/	7	/	0	/
CC1(C)CC(=O)C/C(=N\NC(=O)C2CC23CCC3)C1 (stereo not given)	-3	-5	47*	1	-2
O=[N+]([O-])c1ccccc1OCCCN1CCc2ccccc2C1	5	-9	75*	0	-26
COc1cc(NS(=O)(=O)c2ccc(NC(=O)/C=C/c3ccc([N+](=O)[O-])cc3)cc2)ncn1	-5	9	-4	0	102*
CC(=O)n1c2ccccc2c2nc(NC(C)C)sc21	-5	19	-1	0	67*
CC1CCN(CCc2nc3cc(NS(=O)(=O)c4ccccc4)ccc3n2C)CC1	-5	-22	30*	1	-47
O=C(Cn1cnc2c(nnn2-c2ccccc2)c1=O)NCc1ccco1	-5	-10	40*	0	-2
COc1ccc(OC)c(NC(=O)Cn2cc(C(=O)c3ccc(Cl)cc3)c(=O)c3cc(OC)ccc32)c1	/	-32	/	0	/
O=[N+]([O-])c1cc(CN2CCN(c3cccc(C(F)(F)F)c3)CC2)c2cccnc2c1O	0	-22	36*	-1	-23
COc1ccc2c3c(cccc13)C(=O)CC2	-4	-11	-15	49*	-8
CC1(C)CC(=O)/C(=C(\O)CCCN2C(=O)c3ccccc3C2=O)C(=NCC(=O)O)C1	1	15	-9	1	-3
CCn1c(C)c(C)c2cc(C(=O)NCc3ccc(OC)cc3OC)ccc21	/	10	/	/	/
COc1cccc(C(=O)c2ncc(C(F)(F)F)cc2Cl)c1	1	36*	-6	-1	-2
Cn1cc(CNCCCn2ncc3ccccc32)c(-c2ccccc2F)n1	-4	-20	37*	1	-27
COc1cc(/C=N/NC(=S)Nc2cccc(S(=O)(=O)N(C)C)c2)cc(OC)c1O	6	40*	-7	-2	10
CN(c1ccc(C(=O)NCc2ccccn2)cc1)S(=O)(=O)c1ccc(Cl)cc1	-2	2	-3	0	-9
COc1ccc(NC(=O)C(NS(=O)(=O)c2ccc3c(c2)CCCC(=O)N3)C(C)C)c(OC)c1 (stereo not given)	/	-5	/	0	/
SMILES	D2 ag-1	D2 PAM-1	D2 antag	D2 ag-2	D2 PAM-2
CCC1CCCCN1CCCCOc1cccc(Cl)c1 (stereo not given)	-1	-25	55*	0	-16
COc1cccc(CNC(=O)Cn2c(C)c3cnn(-c4ccccc4)c(=O)c3c2C)c1	/	17	/	0	/
CCOC(=O)c1cc2c(=O)n3ccccc3nc2n(CCOC)c1=NC(=O)C(C)(C)C	-1	-11	-14	0	11
Cc1cccc(C)c1NC(=O)C(=O)NCC(c1cccnc1)N1CCc2ccccc21 (stereo not given)	/	3	/	0	/
NC(=O)c1nsc(C(=O)N(CC(=O)NCc2ccco2)c2ccccc2F)c1N	-3	33*	8	0	-4
O=C(NC1CC2CCC(C1)N2Cc1ccco1)c1ccccc1 (stereo not given)	-1	-5	/	/	-37
Cc1ccc(S(=O)(=O)NCCC(=O)N2CCN(S(=O)(=O)c3ccccc3)CC2)cc1C	-9	-9	18	0	-3
Cc1cc(C(=O)Nc2ccc(N3CCOCC3)cc2)c2ccccc2n1	0	12	-1	1	4
COc1ccc(OC)c(NC(=O)CSc2nccn2-c2cc(C)cc(C)c2)c1	/	-5	/	0	/
O=C(NNC(=O)C1CCN(S(=O)(=O)c2cccc(C(F)(F)F)c2)CC1)C1CC1	1	-3	4	0	3
N/C(Cc1ccc([N+](=O)[O-])cc1)=N\OC(=O)c1ccccc1F	?	10	-9	1	153*
O=C1NC(c2cccs2)Nc2ccccc21 (stereo not given)	-3	7	1	-2	-23
COc1ccc2[nH]c3c(=O)n4c(nc3c2c1)SCC4	5	-4	11	1	13
COc1ccc(N(CC(=O)N/N=C/c2ccc(C(=O)O)cc2)S(=O)(=O)c2ccc(NC(C)=O)cc2)cc1	2	-7	56*	1	0
Cc1nn(-c2ccccc2)c2c1cc1c(=O)[nH]c(=O)nc-1n2-c1cccc(Cl)c1	/	0	/	-1	/
CCOC(=O)/C(=C/C=C1\Sc2cc(OCC)c(OCC)cc2N1CC)C(C)=O	2	-20	72*	88*	-7
CCOc1ccc(CCNC(=O)c2nnc(Cc3ccc(Cl)cc3Cl)o2)cc1OCC	/	0	/	/	/
Cn1c(SCc2cccc(F)c2)nc2c([nH]c3ccccc32)c1=O	/	14	/	0	/
Nc1nc(NCc2ccco2)nc(N2CCN(Cc3ccccc3)CC2)c1[N+](=O)[O-]	-3	-15	89*	0	-26
COc1ccc(NC(=O)c2c3c(nc4ccccc24)CCC3)cc1S(=O)(=O)N1CCOCC1	-4	-15	5	33*	13
CCOc1ccccc1/C=N/NC(=O)C[n+]1ccccc1	-5	-16	33*	-1	-19
COc1cccc([C@H]2Nc3ccc(S(=O)(=O)Nc4cc(C)ccc4C)cc3[C@H]3C=CC[C@H]32)c1	/	-4	/	-1	/
O=C(COC(=O)/C=C/c1cccc(F)c1)Nc1ccccc1	1	4	2	0	-5
CS(=O)(=O)N(CC(=O)Nc1cccc([N+](=O)[O-])c1)c1ccccc1F	-6	5	44*	-1	-5
CCOC(=O)c1cc(-c2ccc(OC)cc2)n(CCC(=O)NCCN2CCC(C)CC2)c1C	-2	-21	66*	1	-11
CC(=O)c1ccc(OCCCOc2cccc3cccnc23)cc1	-5	0	13	-1	-2
COCCn1c(SCC(=O)c2ccc(F)cc2)nnc1C(C)C	-3	11	13	-1	-17
Cc1ccc(-n2c(=O)c3ccc(C(=O)NCc4ccco4)cc3n(Cc3ccc(Cl)cc3)c2=O)cc1	/	-5	/	1	/

Source: PubChem (National Center for Advancing Translational Sciences (NCATS))
